Assay outcomes as filed in PubChem.
The list is not random: actives were taken first. Their share in the collection is about 6.3%.
HepG2 viability: HepG2 cytotoxicity, counter-screen for TGF-b inhibitors; HepG2 CAGA-GFP viability, ATP luminescence, 18 h; Potency, µM (top dose mostly 46.1 µM), without a hit: at the top dose activity change, negative = cytotoxicity, usual class: cytotoxic; 410,000 compounds, 0.76% hits
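CellTiter-Glo luminescence gave cytotoxicity after 18 hours at 37 degrees C. The cells were HepG2 CAGA-GFP in 1% FBS DMEM, stimulated with 500 pg/mL TGF-beta after compound addition. %Activity was normalised to no-cell wells (complete cell-killing) and DMSO (no toxicity), and curves were fitted and classified.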
ATXN2 expr inh: ATXN2 expression inhibition. HEK-293 ATXN2-luciferase reporter, luminescence, 24 h. Potency, µM (doses to about 57 µM), inactives show at the highest dose activity change, negative = inhibition, usual class: inhibitors. 360,000 compounds, 0.72% hits. AID 1745845; further: on the % scale 0 is the no-effect control and ±100 the full control effect; nearly all actives have a fitted effect of over 55% in size
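qHTS (up to 57 uM final) was run with 24 h compound exposure of reporter cells at 37 °C. Each well was multiplexed: SteadyGlo luminescence measured ATXN2-luciferase expression after a fluorogenic Gly-Phe-AFC viability readout (25 uM final).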
S2 tox: viability counter-screen for ATXN expression inhibitors. S2 cells (HEK-293 line with an ATXN2-luciferase reporter) viability, CellTiter-Fluor protease fluorescence, 24 h. Potency, µM (top dose mostly 56.7 µM), most hits filed as cytotoxic. 400,000 compounds, 0.49% hits. AID 651635; further: nearly all actives have a fitted effect of over 40% in size
VP16 counter: counter-screen for ROR gamma inhibitors: Gal4-VP16 reporter; Drosophila S2 Gal4-VP16 UAS-luciferase, luminescence, 20 h; Potency, µM (top dose mostly 53.6 µM), for inactives: top-dose activity, negative = inhibition, usual class: inhibitors; 310,000 compounds, 3.5% hits;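 further: Gal4-VP16 expression switched on by copper sulfate through the metallothionein promoter; on the % scale 0 is the no-effect control and ±100 the full control effect; nearly all actives have a fitted effect of over 50% in size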
TGFb SMAD3 inh: blocks TGF-b signaling; HepG2 CAGA-GFP TGF-b/SMAD3 reporter, GFP fluorescence, 18 h; TGF-beta stimulated, 500 pg/mL final; Potency, µM (top dose mostly 46.1 µM), without a hit: top-dose activity, negative = inhibition, actives largely listed as inhibitors; 410,000 compounds, 1.2% hits; AID 588855; further: on the % scale 0 is the no-effect control and ±100 the full control effect; nearly all actives have a fitted effect of over 65% in size
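Cell-based qHTS in HEPG2 carrying a CAGA-GFP Smad reporter; compounds added before 500 pg/mL final TGF-beta, 18 h incubation at 37 degrees C, GFP fluorescence quantified per cell by imaging cytometry.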
RORgamma inh: inhibitors of mouse ROR gamma transcriptional activity; P51450; Drosophila S2 Gal4-RORgamma UAS-luciferase reporter, 20 h; Potency, µM (doses to about 53.6 µM), inactives show top-dose activity change, negative = inhibition, usual class: inhibitors; 310,000 compounds, 5.4% hits; AID 2551; further: on the % scale 0 is the no-effect control and ±100 the full control effect; nearly all actives have a fitted effect of over 60% in size
Target sequence (P51450 whole entry, looked up, the tested form may be a part): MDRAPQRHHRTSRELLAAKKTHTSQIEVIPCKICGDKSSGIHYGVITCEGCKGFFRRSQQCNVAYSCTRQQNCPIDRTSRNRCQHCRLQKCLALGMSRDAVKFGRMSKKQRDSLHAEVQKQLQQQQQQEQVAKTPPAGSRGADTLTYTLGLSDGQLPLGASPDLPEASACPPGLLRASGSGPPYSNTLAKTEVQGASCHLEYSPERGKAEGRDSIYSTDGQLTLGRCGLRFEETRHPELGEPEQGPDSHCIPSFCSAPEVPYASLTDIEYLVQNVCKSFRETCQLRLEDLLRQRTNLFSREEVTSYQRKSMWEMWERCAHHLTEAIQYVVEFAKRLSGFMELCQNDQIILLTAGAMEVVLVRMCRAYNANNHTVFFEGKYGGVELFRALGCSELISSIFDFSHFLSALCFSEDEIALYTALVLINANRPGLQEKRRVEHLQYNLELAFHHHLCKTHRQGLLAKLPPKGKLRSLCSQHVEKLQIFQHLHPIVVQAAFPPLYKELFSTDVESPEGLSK
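Stably transfected Drosophila Schneider cells are the test system, with ROR gamma fused to Gal4 and luciferase under UAS control; luminescence is read after 20 hr of 700 uM copper sulfate induction at ambient temperature.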
* marks the source's active call; other numbers are inactive results; i = inactive; ? = inconclusive; . = no result given; [ ] = remark or other dose. The call rests on the fitted dose curve; in most records, active means well fitted curve in the direction sought with a large enough effect; inconclusive means small, poorly fitted or top-dose-only effect, or another doubt; inactive means no such curve, though single readings can be large; an effect the other way counts as inactive or inconclusive. Potency means the concentration at half of the fitted maximal effect.

SMILES	HepG2 viability	ATXN2 expr inh	S2 tox	VP16 counter	TGFb SMAD3 inh	RORgamma inh
CCCCS(=O)(=O)/C=C\C1C2C=CC(C2)C1S(=O)(=O)CCCC (configuration not stated)	-5%	-5%	i	1%	7%	3%
Cc1cc(C(=O)NCC2CCC3(CCN(Cc4ccc(-c5ccccc5)cc4)CC3)O2)n(C)n1 (configuration not stated)	.	.	i	.	.	.
Cc1cc(C)nc(NC2=NCCN2C(=S)Nc2ccc(C)c(C)c2)n1	1%	-38%	i	-23%	7%	?
CCOc1ccccc1-n1c(SCC(=O)Nc2ccc(CC)cc2)nc2n[nH]c(C)c2c1=N	10%	?	20µM*	?	?	?
Nc1ccc(C(=O)N/N=C/c2ccc(N3CCOCC3)s2)cc1	-36%	.	i	.	1%	.
Nc1c2c(=O)oc(-c3ccccc3)cc2nn1-c1ccccc1	-1%	69%	i	13%	-11%	5%
Cc1[nH]c2ccccc2c1C(c1c[nH]c2ccccc12)c1c(C)[nH]c2ccccc12	-47%	.	.	.	16µM*	.
CCOc1ccc(NC(=S)N(CCc2c(C)[nH]c3ccc(C)cc23)Cc2ccco2)cc1	0%	?	?	?	?	?
O=c1[nH]c(=O)n([C@H]2C[C@@H](O)[C@@H](CO)O2)cc1F	-37%	1.1µM*	.	.	?	.
O=C(Oc1ccc(Br)cc1C(=S)N1CCCC1)c1ccccc1F	11%	0%	i	-4%	1%	-1%
NC(=O)c1ccccc1N/C=C/C(=O)c1ccc(F)cc1	-80%	.	i	?	-25%	0.56µM*
NNc1nc(-c2ccccc2)nc2sc3c(c12)CCCC3	0%	0%	i	?	-18%	?
CCc1ccccc1Nc1ncnc2ccccc12	3%	-7%	i	-7%	-6%	13%
Nc1nonc1-n1nnc(C(=O)N/N=C/c2ccoc2)c1CSc1ccc(Cl)cc1	-10%	.	?	13µM*	-31%	7.1µM*
Cc1ccc(C2NC(c3ccc4c(c3)OCO4)=CC(c3cc(Br)ccc3O)N2)cc1 (configuration not stated)	-47%	.	.	.	?	.
Nc1nonc1C(=O)N/N=C/c1ccc(-c2cccc([N+](=O)[O-])c2)o1	-15%	-11%	i	2%	9%	-17%
CCc1nnc(N2C(=N)SCC2=O)s1	-14%	2%	i	13µM*	-16%	1.4µM*
CC(C)=CCCC(C)=CCCC(C)=CCCC(C)=CCCC(C)=CCCC(C)=CCCC(C)=CCCC(C)=CCCC(C)=CCO	.	8%	.	.	.	.
O=C(NCC(c1ccco1)S(=O)(=O)c1ccc(Cl)cc1)c1ccc(C(F)(F)F)cc1 (configuration not stated)	-17%	.	.	.	16µM*	.
COc1cccc(-c2cn3c(n2)sc2cc(C(=O)NCc4cccs4)ccc23)c1	-13%	.	.	.	-13%	.
CCn1c(=O)c(C(=O)NNC(=O)c2ccccc2F)c(O)c2ccccc21	-24%	?	i	?	-19%	7.9µM*
O=C(c1cc(-c2ccc(Cl)cc2Cl)on1)N1CCCCCC1	-13%	-19%	i	?	-8%	8.9µM*
O=C(COC(=O)c1n[nH]c2ccccc12)Nc1ccc(S(=O)(=O)N2CCCC2)cc1	-6%	-9%	?	10µM*	-9%	-42%
Cc1cc(-c2nnc(SCCC(=O)Nc3ccccc3)o2)no1	0%	-13%	i	?	-19%	14µM*
CCC1C/C(=C\c2cccnc2)C(=O)/C(=C/c2cccnc2)C1 (configuration not stated)	10µM*	14µM*	.	1.8µM*	4µM*	5.6µM*
SMILES	HepG2 viability	ATXN2 expr inh	S2 tox	VP16 counter	TGFb SMAD3 inh	RORgamma inh
Cc1ccc(-c2n[nH]c(=S)n2/N=C\c2ccco2)cc1	3%	-10%	i	5.6µM*	-19%	6.3µM*
CCOC(=O)c1cc2c(nc1N)CC(C)(C)OC2	9%	29%	i	23%	-4%	?
COc1ccc(NC(=S)NC2CC3CCC2C3)c(OC)c1 (configuration not stated)	-14%	-7%	i	11µM*	-15%	5µM*
CCOc1ccc(CSCCNC(=S)Nc2ccc(OC)cc2)cc1	-26%	.	?	7.1µM*	?	2µM*
O=C1CCSC2(C(=O)N(Cc3ccc(F)cc3)c3ccccc32)N1c1ccccc1 (configuration not stated)	-48%	.	.	.	?	.
Cc1nc2cc(Nc3nnc(-c4ccccc4)c4ccccc34)ccc2n1C	-28%	69%	i	6.3µM*	?	7.1µM*
Cc1ccc(C(=O)CSc2nnc3ccc4ccccc4n23)cc1	-7%	.	.	.	?	.
Cc1cccc(Cn2cccc2CNS(=O)(=O)c2ccc(C)c(C)c2)c1	-106%	?	i	.	18µM*	.
CCOc1ccc(CCNC(=O)CS(=O)(=O)Cc2nc(-c3cccc(Cl)c3)oc2C)cc1	-11%	-31%	i	.	?	.
COC(=O)/C=C/c1cc(F)ccc1S(=O)(=O)Nc1ccccc1	7%	.	.	.	-7%	.
Cc1cccc(C)c1NC(=O)c1cc(S(=O)(=O)N2CCc3ccccc32)cn1C	-24%	-11%	i	-9%	-15%	19%
CC(=O)Nc1ccc(N(C(=O)c2ccco2)C(C(=O)NC2CCCC2)c2ccc(N(C)C)cc2)cc1 (configuration not stated)	-4%	-4%	i	-1%	-11%	10µM*
Cc1ccccc1OCC(=O)NNC(=O)C1CC(=O)N(c2ccc3c(c2)OCCO3)C1 (configuration not stated)	-9%	-19%	i	.	-9%	.
CCOc1ccc(/C=N/NC(=O)C(OC)c2ccccc2)cc1 (configuration not stated)	12%	15%	i	6%	6%	25%
S=C(NCCSCc1ccccc1Cl)Nc1ccccc1	-16%	1%	i	4µM*	?	2.8µM*
O=C1CN(CC(=O)N2CCCCC2)c2ccccc2O1	22µM*	3%	i	15%	?	-6%
Cc1ccc(S(=O)(=O)CC(=O)N2CCN(c3ccc([N+](=O)[O-])cc3)CC2)cc1	-6%	-30%	i	.	-28%	.
CC1(C)Oc2ccc3ccc(=O)oc3c2CC1=O	.	.	.	1%	.	-4%
CCc1ccc(NC(=O)CC(NCc2cccnc2)C(=O)O)cc1 (configuration not stated)	15%	14%	i	.	6%	.
COc1ccc(/C(C)=N/Nc2nc(C)c(C(C)=O)s2)cc1	-42%	-29%	?	.	-8%	.
CC(=O)Nc1ccc(C(=O)N/N=C/c2ccccc2OC(=O)c2ccc(Cl)cc2)cc1	-64%	-36%	i	-8%	?	?
COc1ccc(NC(=S)N(CCCN2CCC(C)CC2)Cc2cccs2)cc1Cl	-27%	-36%	?	-2%[10 µM]	?	11µM*
